Screening data from PubChem.
Compounds with a hit are over-represented: about 1.2% of the library has one in this group of screens.
ERG Ets-DNA blk – qHTS for Small Molecule Inhibitors of the ERG Ets/DNA interaction; Potency, µM (series often up to 76.9 µM), for the others: at the highest dose FP activity, negative = inhibition, usual class: inhibitors; AID 624246, 2012; 370,000 compounds, 0.028% hits; fluorescence polarization, His-ERG Ets domain / labelled DNA; Transcriptional regulator ERG (Homo sapiens), P11308; active = well fitted inhibition curve with a large enough effect in the polarisation, with a control signal flat; inconclusive = small, poorly fitted or top-dose-only effect, or effect the other way, or a change in a side signal; inactive = no such curve, though single readings can be large or run the other way; the % refers to the polarisation;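 note: polarization taken with two DNA probes labelled with fluorescein and Texas red; % of control where 0% means no effect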
Target sequence (P11308 whole entry, looked up, the tested form may be a part): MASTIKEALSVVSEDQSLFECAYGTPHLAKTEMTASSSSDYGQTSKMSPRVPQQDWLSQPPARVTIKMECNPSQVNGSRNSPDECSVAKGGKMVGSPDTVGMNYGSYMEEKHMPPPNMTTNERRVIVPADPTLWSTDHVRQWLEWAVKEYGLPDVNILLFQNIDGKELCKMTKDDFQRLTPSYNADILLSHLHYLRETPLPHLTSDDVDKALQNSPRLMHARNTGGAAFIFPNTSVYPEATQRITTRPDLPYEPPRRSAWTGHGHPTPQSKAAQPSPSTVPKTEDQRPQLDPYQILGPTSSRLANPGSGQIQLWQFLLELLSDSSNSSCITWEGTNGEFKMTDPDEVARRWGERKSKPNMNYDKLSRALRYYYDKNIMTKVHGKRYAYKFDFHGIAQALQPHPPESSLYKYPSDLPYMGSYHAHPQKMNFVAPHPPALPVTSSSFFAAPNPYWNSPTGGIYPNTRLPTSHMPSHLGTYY
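His-tagged ERG Ets domain (1 uM in the protein solution; 300mM KCl, 50mM Tris-HCl, 1mM EDTA, 1mM DTT, pH 7.5) received compound, then a probe mix of 5 nM fluorescein-DNA and 100nM Texas-615-DNA. Fluorescence polarization was read for both dyes.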
GoLoco inh red – qHTS Assay for Inhibitors of RGS12 GoLoco Motif Activity (Red Fluorophore) | Guanine nucleotide-binding protein G(i) subunit alpha-1 (Homo sapiens), P63096 | Gai1:RGS12 GoLoco peptide FP, rhodamine, 10 min | Potency, µM (highest dose often 61.6 µM), for the others: at the highest dose activity, negative = inhibition, usual class: inhibitors | 230,000 compounds, 0.44% hits | AID 880, 2007; active = well fitted inhibition curve with a large enough effect, not every such curve was filed as active; inactive = no such curve, though single readings can be large or run the other way; note: % is set by controls: 0 for no effect and ±100 for the full control effect; nearly all actives have a fitted effect of over 30% in size
Apoferritin bind – qHTS Assay for Identification of Novel General Anesthetics. Ferritin light chain (Equus caballus), P02791. apoferritin/1-aminoanthracene competitive binding, fluorescence. Potency, µM (doses to about 77.5 µM), for inactives: at the highest dose activity change, negative = displacement, hits mostly inhibitors. 350,000 compounds, 0.074% hits. AID 485281, 2010; note: % is set by controls: 0 for no effect and ±100 for the full control effect; nearly all actives have a fitted effect of over 20% in size
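Concentration-response curves derived by four-parameter Hill fitting of normalized fluorescence, where compounds displaced 1-AMA from 10 uM horse apoferritin following a brief 10 min room-temperature incubation; propofol titration acted as positive control.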
BRCA1 expr up – qHTS Assay to Identify Small Molecule Activators of BRCA1 Expression; MCF7-BRCA1-FFLuc reporter, luminescence, 48 h; response scale: scaled: vehicle 0%, 10 µM genistein 100%; Potency, µM (top dose mostly 46.1 µM), for inactives: at the top dose activation, most hits filed as activators; 380,000 compounds, 1.1% hits; AID 624202, 2012; note: nearly all actives have a fitted effect of over 80% in size
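MCF7 cells carrying a BRCA1-firefly luciferase reporter (2000 cells/well, phenol-red free MEM) were attached for 2 h at 37 °C, then given compounds for 48 h. Luminescence was read 15 min after luciferase reagent; activity normalized to genistein (10 microM) and DMSO.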
The depositor's hits bear a star; ? = inconclusive; / = no result given; ! = not active in a repeat; [ ] = remark or other dose. Unless noted, calls come from the whole dose curve; as a rule, active = well fitted curve in the direction sought with a large enough effect; inconclusive = small, poorly fitted or top-dose-only effect, or another doubt; inactive = no such curve, though single readings can be large; an effect the other way counts as inactive or inconclusive. Potency is the fitted concentration of half-maximal effect.

SMILES	ERG Ets-DNA blk	GoLoco inh red	Apoferritin bind	BRCA1 expr up
COc1ccc(C(=O)c2c[nH]c3ccccc23)cc1	2.3%	8.1%	-10.4%	3.55µM*
CC(=O)NCCc1nc2cc(NC(=O)c3cccc([N+](=O)[O-])c3)ccc2n1C	10.6%	/	-5.4%	5.62µM*
CCC1CCCCN1C(=O)Cn1c(=O)n(CCCCCC(=O)NCc2ccccc2Cl)c(=O)c2sccc21 (stereo not given)	5.9%	/	4.1%	/
CSc1nsc(/C=C/Nc2ccc(O)cc2C)c1C#N	8.91µM*	-49.0%	-13.5%	-28.9%
COc1ccc(-c2cc(-c3ccccc3O)[nH]n2)cc1OC	-3.5%	4.9%	?	?
Cc1ccc(NC(=O)c2cnccn2)cc1	-6.7%	9.2%	-2.2%	107.1%
O=C(CSc1ccccc1F)Nc1ccc(N2CCOCC2)cc1	-7.4%	/	/	5.62µM*
O=C(NCC(c1ccco1)S(=O)(=O)c1ccc(Cl)cc1)c1ccccc1F (stereo not given)	-2.1%	/	4.6%	/
O=C(Nc1nc(-c2ccco2)cs1)c1ccccc1	1.3%	16.0%	-13.3%	8.91µM*
CCOC(=O)c1cccc(C2=CC(=O)C[C@H](c3ccc(OC)cc3)C2)c1	-7.3%	/	/	11.2µM*
O=c1cc(O)c2c([nH]1)CCC2	/	/	/	6.8%
Cc1cc(NC(=O)c2ccccc2)ncc1NC(=O)c1cccs1	5.1%	3.9%	-15.7%	7.94µM*
COc1ccc(CCNC(C)=O)cc1	-0.1%	-1.1%	-4.5%	1.6%
Cc1cccc2c1OCC/C2=N\NC(=O)COc1ccccc1	-2.8%	2.2%	?	11.2µM*
Cn1c(SCC(=O)C(C)(C)C)nnc1-c1cccnc1	-4.9%	/	-9.0%	23.0%
COc1ccc2cc(C(C)C(=O)O)ccc2c1 (stereo not given)	-18.6%	28.2µM*!	-5.0%	0.0%
Cc1cc2cc(CNS(=O)(=O)c3ccccc3)ccc2n1C	11.2µM*	-16.2%	-22.0%	37.9%
Cn1cccc1C(=O)NCCc1ccccc1	-3.2%	/	-12.1%	2.1%
O=C(O)CCc1cccc2ccccc12	/	/	/	0.0%
C[N+]1(CC(=O)OCCCC2CCCCC2)CCCC1	5.0%	9.6%	-11.4%	-6.9%
N#Cc1cnc2nc(SCc3ccccc3)nn2c1	-1.2%	/	-2.9%	3.55µM*
CC(C)C[C@H](NC(=O)[C@H](C)NC(=O)CNC(=O)[C@H](CCCCN)NC(=O)[C@H](CCCN=C(N)N)NC(=O)[C@H](C)NC(=O)[C@H](Cc1ccccc1)NC(=O)[C@@H](N)CCCN=C(N)N)C(=O)N[C@@H](CCCN=C(N)N)C(=O)N[C@@H](CCC(N)=O)C(=O)N[C@@H](CCCCN)C(=O)N[C@@H](CC(N)=O)C(=O)N[C@H](C(N)=O)C(C)C	/	/	1.0%	/
Cc1ccc2oc(C(=O)N(C)Cc3ccon3)c(C)c2c1	0.7%	/	-10.3%	8.91µM*
O=C(COc1ccc(Cl)cc1Cl)Nc1cccc(-c2ccc(N3CCOCC3)nn2)c1	-4.4%	/	/	1.41µM*
CCOC(=O)c1cc(-c2ccc(N)cc2)sc1N	-8.4%	-12.8%	8.0%	?
SMILES	ERG Ets-DNA blk	GoLoco inh red	Apoferritin bind	BRCA1 expr up
COc1ccc(C(=O)Nc2ccc(N3CCCCC3)cc2)cc1Br	2.2%	-2.9%	4.7%	3.55µM*
C[n+]1ccc(/C=C/c2ccc(C=S)cc2)c2ccccc21	/	/	/	-72.6%
Cc1ccc(/C=C/C(=O)NCc2cccs2)c(C)c1	6.2%	3.0%	-4.7%	10µM*
Cc1ccc2oc(C(=O)N(C)Cc3ccc(C)o3)c(C)c2c1	-12.0%	/	1.3%	47.6%
Cc1cc2ccccc2n1CCNC(=O)c1ccc(Br)o1	31.6µM*	22.4µM*	-13.3%	54.7%
COc1ccccc1N1CCN(CCn2c(=O)c3c(c4ccccc4n3C)n(C)c2=O)CC1	/	4.6%	-1.5%	/
O=C(Cc1ccc(Br)cc1)N1CCCCCC1	-1.8%	-3.8%	?	10µM*
CCCn1cnc2c(SCc3ccccc3)nc(N)nc21	5.6%	/	/	?
C/C(=N\Nc1nnc2c3ccccc3n(C)c2n1)c1ccc(C)o1	-5.8%	-2.5%	0.9%	-5.9%
CN(C)CCN(C(=O)c1ccc(Br)s1)c1nc2cc3c(cc2s1)OCCO3	-8.9%	-13.7%	-21.0%	81.3%
O=C(CCOc1ccccc1)Nc1ccccc1	0.8%	-10.1%	-13.1%	37.2%
